Structures are written as SMILES. Structures can show the parent of a compound that is named as a salt.

This assay relates to Ruminococcus gnavus DSM 108212. The assay is described as follows: fold change of Tryptamine concentration vs plate DMSO controls (fold change (ratio)); higher = more amine produced, active = hit call of the paper (significant change in both replicates, either direction). Particulars: incubation time: 27 h, anaerobic, 37 °C. A digest of the protocol:
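Anaerobic mGAM cultures of four gut bacterial strains were grown at 37 °C for 27 h in 80 µL wells, starting at OD 0.1 before 1:1 dilution. Compounds were at 20 µM final (sweeteners 50 µM). Whole cultures were extracted with cold acetonitrile/methanol containing 0.1% formic acid and centrifuged. Amines were quantified by LC–triple-quadrupole MS (dynamic MRM) against external calibration curves and drift-corrected within batch. Each value is the fold change versus plate DMSO controls, averaged over 2 biological replicates.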
With `CC(=O)S[C@@H]1CC2=CC(=O)CC[C@]2(C)[C@H]2CC[C@@]3(C)[C@@H](CC[C@@]34CCC(=O)O4)[C@H]12` [Spironolactone] (20 µM), the “fold change of Tryptamine concentration” value was 1.06 (inactive). The result for `COC(=O)C1=C(C)NC(C)=C(C(=O)OCCN2CCN(C(c3ccccc3)c3ccccc3)CC2)C1c1cccc([N+](=O)[O-])c1` (configuration not stated) [Manidipine Dihydrochloride] (20 µM) reads 0.848 (inactive); that for `CC(=O)NS(=O)(=O)c1ccc(NC(=O)c2ccccc2C(=O)O)cc1` [Phthalylsulfacetamide] (20 µM), 1.03 (inactive); that for `CN(C/C=C/C#CC(C)(C)C)Cc1cccc2ccccc12` [Terbinafine] (20 µM), 0.97 (inactive). The result for `Nc1nc2[nH]cnc2c(=S)[nH]1` [Tioguanine] (20 µM) reads 1.01 (inactive); that for `CC(=O)OCC(=O)[C@@]12N=C(C)O[C@@H]1C[C@H]1[C@@H]3CCC4=CC(=O)C=C[C@]4(C)[C@H]3[C@@H](O)C[C@@]12C` [Deflazacort] (20 µM), 1.07 (inactive); that for `CCCCOCCOCCOCc1cc2c(cc1CCC)OCO2` [Piperonyl butoxide] (20 µM), 1.07 (inactive). The result for `O=C(Cn1ccnc1[N+](=O)[O-])NCCO` [Etanidazole] (20 µM) reads 1.28 (active); that for `CCN(CC)CCNC(=O)c1cc(Cl)c(N)cc1OC` [Metoclopramide monohydrochloride] (20 µM), 1.02 (inactive). With `CCN(CC)CCNC(C(=O)OCCC(C)C)c1ccccc1` (configuration not stated) [Camylofine chlorhydrate] (20 µM), the “fold change of Tryptamine concentration” value is 0.943 (inactive).

Consider `Cc1cc(C)nc(NS(=O)(=O)c2ccc(N)cc2)n1` [Sulfamethazine sodium salt] (20 µM), for which the “fold change of Tryptamine concentration” value is 1.04 (inactive). The result for `C/C(O)=C(\C#N)C(=O)Nc1ccc(C(F)(F)F)cc1` [Teriflunomide] (20 µM) reads 1 (inactive); that for `NC[C@@H]1O[C@@H](O[C@H]2[C@H](O)[C@@H](O[C@H]3O[C@H](CO)[C@@H](O)[C@H](N)[C@H]3O)[C@H](N)C[C@@H]2N)[C@@H](O)[C@H](O)[C@H]1O` [Kanamycin A sulfate] (20 µM), 1.01 (inactive). The same measure for `CN[C@@H]1[C@H](O)[C@H](NC)[C@H]2O[C@@]3(O)C(=O)C[C@@H](C)O[C@H]3O[C@@H]2[C@H]1O` [Spectinomycin dihydrochloride] (20 µM): 0.991 (inactive); for `CCOC(=O)c1ccc(C#Cc2ccc3c(c2)C(C)(C)CCS3)nc1` [Tazarotene] (20 µM): 1.22 (inactive). The same measure for `CCCOc1ccc2[nH]c(NC(=O)OC)nc2c1` [Oxibendazol] (20 µM): 1 (inactive). Consider `CCN(CCCc1ccccc1)CCCc1ccccc1` [Alverine citrate salt] (20 µM), for which the “fold change of Tryptamine concentration” value is 0.74 (active). The result for `CO[C@@H]1[C@@H](OC(N)=O)[C@@H](O)[C@H](Oc2ccc3c(O)c(NC(=O)c4ccc(O)c(CC=C(C)C)c4)c(=O)oc3c2C)OC1(C)C` [Novobiocin sodium salt] (20 µM) reads 0.176 (active); that for `CCOC(N)=O` [Urethane] (20 µM), 0.961 (inactive).

Turning to `CCN1CCN(C(=O)N[C@@H](C(=O)N[C@@H]2C(=O)N3[C@@H]2SC(C)(C)[C@@H]3C(=O)O)c2ccccc2)C(=O)C1=O` [Piperacillin sodium salt] (20 µM), the “fold change of Tryptamine concentration” value is 0.0274 (active). The result for `CC1CCc2cc(F)cc3c(=O)c(C(=O)O)cn1c23` (configuration not stated) [Flumequine] (20 µM) reads 0.989 (inactive). In the case of `CO/N=C1\CN(c2nc3c(cc2F)c(=O)c(C(=O)O)cn3C2CC2)CC1CN` (configuration not stated) [Gemifloxacin mesylate] (20 µM), the “fold change of Tryptamine concentration” value is 0.148 (active). The result for `C=CCOc1ccc(CC(=O)O)cc1Cl` [Alclofenac] (20 µM) reads 1.05 (inactive). The same measure for `C[C@]12CC[C@H]3[C@@H](CCC4=CC(=O)CC[C@@]43C)[C@@H]1CC[C@@H]2C(=O)CO` [Deoxycorticosterone] (20 µM): 1.03 (inactive); for `CCCC(CCC)C(=O)O[C@H]1C[C@H]2CC[C@@H](C1)[N+]2(C)C` [Anisotropine Methylbromide] (20 µM): 1.04 (inactive); for `Cc1cn(-c2cc(NC(=O)c3ccc(C)c(Nc4nccc(-c5cccnc5)n4)c3)cc(C(F)(F)F)c2)cn1` [Nilotinib] (20 µM): 0.879 (inactive). The same measure for `OCCN1CCN(CC/C=C2/c3ccccc3Sc3ccc(C(F)(F)F)cc32)CC1` [Flupentixol dihydrochloride cis-(Z)] (20 µM): 0.921 (inactive).

These data come from the supplement of paper PMC12494721.
